Assay results as given in the supplement of paper PMC13380429.

How the values were obtained:
[1] = tested on: Vero E6 infected with SARS-CoV-2; test: morphology score (similarity to uninfected cells); higher = more like uninfected cells; conditions: 24 h
[2] = tested on: Vero E6 infected with SARS-CoV-2; test: SARS-CoV-2 infection rate relative to infected DMSO; higher = more infection, active = 60 or less; conditions: 24 h

Q: For `CC[N+]1(C)CCCC(OC(=O)C(O)(c2ccccc2)c2ccccc2)C1` (stereo not given) [pipenzolate] (10 µM), which morphology score [1] is on record?
A: 0.153

Q: And the SARS-CoV-2 infection rate [2]?
A: 98% (inactive)

Q: How did the morphology score [1] turn out when `C[C@H](Cc1ccc(OCC(=O)O)cc1)NC[C@H](O)c1cccc(Cl)c1` (10 µM) was run?
A: -0.0663

Q: And the SARS-CoV-2 infection rate [2]?
A: 107% (inactive)

Q: With `CCC[C@H](N[C@@H](C)C(=O)N1[C@H](C(=O)O)C[C@@H]2CCCC[C@@H]21)C(=O)O` [perindoprilat] (10 µM) as the compound, how does the morphology score [1] read?
A: 0.276

Q: And the SARS-CoV-2 infection rate [2]?
A: 104% (inactive)

Q: With `COCCOC(=O)C1=C(C)NC(C)=C(C(=O)OC(C)C)C1c1cccc([N+](=O)[O-])c1` (stereo not given) [nimodipine] (10 µM) as the compound, how does the morphology score [1] read?
A: 0.14

Q: What about the SARS-CoV-2 infection rate [2] of the same compound?
A: 92% (inactive)

Q: With `Cc1c(C(N)=O)cc([N+](=O)[O-])cc1[N+](=O)[O-]` [dinitolmide] (10 µM) as the compound, how does the morphology score [1] read?
A: -0.0186

Q: And the SARS-CoV-2 infection rate [2]?
A: 106% (inactive)

Q: For `COc1cc(C#N)ccc1S(=O)(=O)Nc1ccc2c(c1)cc(C)c(=O)n2C` (10 µM), which morphology score [1] is on record?
A: 0.0143

Q: And the SARS-CoV-2 infection rate [2]?
A: 102% (inactive)

Q: Which results are given for `CCCCn1ccc(N2CCC(c3ccccc3)CC2)c(Cl)c1=O` (10 µM)?
A: morphology score [1]: -0.265; SARS-CoV-2 infection rate [2]: 116% (inactive)

Q: What does the source list for `N#Cc1cc(NC(=O)C(=O)O)c(Cl)c(NC(=O)C(=O)O)c1` [lodoxamide] (10 µM)?
A: morphology score [1]: -0.0976; SARS-CoV-2 infection rate [2]: 110% (inactive)

Q: With `FC(F)(F)Oc1ccc2nc(-c3ccc(OCCOCCOc4ccc(-c5nc6ccc(OC(F)(F)F)cc6[nH]5)nc4)cn3)[nH]c2c1` (10 µM) as the compound, how does the morphology score [1] read?
A: -0.247

Q: What about the SARS-CoV-2 infection rate [2] of the same compound?
A: 116% (inactive)

Q: Which morphology score [1] does the source give for `C#CC[C@H](c1nc2cc(Cl)ccc2c(=O)n1Nc1ccccc1)N(CCCN)C(=O)c1cccc(Cl)c1F` (0.833333 µM) here?
A: -0.0173

Q: What about the SARS-CoV-2 infection rate [2] of the same compound?
A: 112% (inactive)
